High-throughput results deposited in PubChem by several laboratories.
Only some compounds are listed: those with a hit (about 2% of all), similar ones and a draw of the others.
sPLA2-III inh: Blocks human group III sPLA2 activity; inhibition, % at 12.2 µM; hit rate 0.56% among 370,000; QFRET BODIPY PC-A2 liposome hydrolysis, fluorescence; Q9NZ20; AID 743126;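 active = inhibition above mean plus 3 SD of compounds lying within the high and low control bounds, cut at about 19% in these data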;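 note: 0% = median of test compound wells and 100% = no enzyme DMSO wells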
ARNT TACC3 PPI: disruptors of human ARNT/TACC3 interaction; AlphaScreen His-ARNT PAS-B/GST-TACC3 binding, luminescence; TACC3 fragment carries E629A point mutation; inhibition, % at 9.99 µM; hit rate 0.66% among 390,000; AID 623870;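 active = mean inhibition of replicates at least 50% and at least half of replicates each reaching 50%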;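 note: 0% = complete ARNT plus TACC3 wells and 100% = ARNT alone without TACC3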
Neddylation inh: inhibitors of human cullin neddylation; P61081+Q13564; TR-FRET cullin neddylation, biochemical; inhibition, % at 25 µM; hit rate 0.58% among 360,000; AID 651699; in the data active = inhibition above about 36%
DAGLB inh: diacylglycerol lipase beta (human) inhibition | HEK293T DAGLB membrane lysate, EnzChek fluorogenic substrate | hit rate 0.059% among 340,000 | inhibition, % at 5.17 µM | AID 504411; in the data active = inhibition above about 34%;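 note: 0% = enzyme with vehicle and 100% = wells lacking enzyme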
NadD inh: inhibitors of Staphylococcus aureus NadD; hit rate 0.78% among 360,000; purified NadD enzyme, colorimetric absorbance read-out; inhibition, % at 20 µM; AID 602399; in the data active = inhibition above about 26%
hGIII sPLA2 conf: human GIII-sPLA2 inhibition, confirmation. shares compounds with sPLA2-III inh. recombinant hGIII-sPLA2, BODIPY PC-A2 QFRET fluorescence. inhibition, % at 12.2 µM. hit rate 34% among 2,000. AID 743280;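 active = mean inhibition across triplicates above the hit cutoff set in the earlier primary screen, cut at about 19% in these data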;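 note: 0% = enzyme with DMSO and 100% = DMSO wells lacking enzyme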
BODIPY interf: counter-screen for HGIII-sPLA2 inhibitors: 535nm fluorescence interference. BODIPY FL product fluorescence interference, QFRET. AID 743282. inhibition, % at 12.2 µM. shares compounds with sPLA2-III inh. hit rate 8.5% among 2,000;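 active = average inhibition above the solvent-only control mean plus 3 SD, cut at about 6% in these data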;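 note: 0% = DMSO with substrate plus product and 100% = DMSO with substrate alone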
535nm interf DR: 535nm optical interference dose response, HGIII-sPLA2 counter-screen | 240 tested, under 10 active | BODIPY FL product fluorescence interference, cell-free | IC50, µM | shares compounds with sPLA2-III inh;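 active = IC50 at or below 10 µM; inactive = IC50 above 10 µM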
Starred values were filed as active, the others as inactive; · = not tested or not shown.

SMILES	sPLA2-III inh	ARNT TACC3 PPI	Neddylation inh	DAGLB inh	NadD inh	hGIII sPLA2 conf	BODIPY interf	others
COc1ccc(NC(=O)c2ccc(NC(=O)C(C)C)cc2)c([N+](=O)[O-])c1	20*	-3	-17	1	-3	-4	-5
CC12C(=O)N(NC(=O)c3ccncc3)C(=O)C1C1C=CC2C1 (configuration not stated)	21*	-13	-3	-2	-5	-5	-5
C[C@@H]1CCCCO[C@@H](CN(C)S(=O)(=O)c2ccc(Cl)cc2)[C@H](C)CN([C@H](C)CO)C(=O)c2cc(NS(=O)(=O)c3cccs3)ccc2O1	·	15	·	·	·	·	·
C[C@@H]1CCCCO[C@H](CN(C)C(=O)Nc2ccc(F)cc2)[C@H](C)CN([C@@H](C)CO)C(=O)c2cc(NC(=O)Nc3ccc(C(F)(F)F)cc3)ccc2O1	·	4	·	·	·	·	·
O=C(CCC(=O)Nc1ccc(F)cc1)N/N=C/c1ccccc1O	-5	31	36	1	1	·	·
CCOC(=O)CCC(NC(=O)CCCC(=O)NC(CCC(=O)OCC)C(=O)OCC)C(=O)OCC (configuration not stated)	22*	-3	-1	1	-4	1	-6
O=C(O)/C=C/C(=O)NCCc1ccc(Cl)cc1	22*	-11	1	1	-3	6	-4
Cc1cccc(C(=O)NC(=S)NNC(=O)COc2ccc(Cl)cc2)c1	-8	-12	-12	2	14	·	·
COc1cccc(NC(=O)N2C[C@@H](O)COC[C@@H]3O[C@@H](CC(=O)NCCCN4CCOCC4)CC[C@H]32)c1	·	10	·	·	·	·	·
CCNC(=S)NNC(=O)CSc1nc2ccccc2c(=O)n1-c1ccc(Cl)cc1	32*	·	·	·	·	25*	4
C[C@@H]1CN([C@@H](C)CO)C(=O)Cc2cc(NS(C)(=O)=O)ccc2O[C@@H]1CN(C)Cc1ccc(Oc2ccccc2)cc1	·	6	·	·	·	·	·
COc1ccc([C@H]2/C=C\CN(C(=O)c3ccccc3)[C@@H](C)C(=O)N2Cc2ccc(F)cc2)cc1	-7	3	-12	-5	-2	·	·
O=C1c2ccc3c4c(ccc(c24)C(=O)N1c1ccc2ccccc2c1)CC3	5	0	14	-3	17	·	·
COc1ccccc1C=NNC(=O)NN=Cc1ccccc1OC	3	5	-26	2	5	·	·
O=C(NNC(=S)NC(=O)c1ccccc1[N+](=O)[O-])c1ccccc1O	32*	·	-17	·	8	14	-2
CCN(CC)c1ccc(/C=N/NC(=O)c2ccc3c(c2)OCCO3)cc1	4	-10	·	1	-1	·	·
CN(c1ccccc1)S(=O)(=O)c1ccc(Cl)c(C(=O)Nc2nc3ccccc3[nH]2)c1	3	3	24	3	11	·	·
CS/C(N)=N/N=C/c1cc(Br)cc(Br)c1O	38*	-7	16	1	-6	34*	6.8*
COc1ccccc1NC(=S)NNC(=O)c1cc(C)nn1C	19*	3	-12	2	-3	22*	-4
CC/C(=N/NC(=O)c1ccccc1)c1ccc(OCCN2CCOCC2)cc1	5	-2	-5	1	-9	·	·
CN(C)c1ccc(C=c2c3ccccc3n3c2c2c([n+]3C)CCCC2)cc1	39*	33	-123	22	-1	49*	-24	535nm interf DR=>122
CSc1nc(N)c(C#N)c(-c2ccc(Cl)cc2)c1C#N	22*	-1	-268	-11	-8	24*	-5
C[C@@H]1CN([C@@H](C)CO)C(=O)c2cc(NC(=O)c3ccccc3)ccc2O[C@@H](C)CCCCO[C@H]1CN(C)Cc1ccc(C(F)(F)F)cc1	·	-5	·	·	·	·	·
CNC(=O)c1c(C)[nH]c(=S)c(C#N)c1-c1ccco1	0	0	-61	-2	-2	·	·
CCC(C)[C@H](NC(=O)N1CCCCC1)C(=O)OC (some centres not stated)	23*	0	-2	-1	-1	0	-4
CN(C)c1ccc(C=c2c3ccccc3n3c2cc(-c2ccccc2)[n+]3C)cc1	31*	28	-1	22	2	56*	-26	535nm interf DR=>122
C[C@@H]1CN([C@H](C)CO)C(=O)c2cc(NS(=O)(=O)c3ccccc3)ccc2O[C@@H](C)CCCCO[C@@H]1CN(C)S(=O)(=O)c1cccs1	·	-9	·	·	·	·	·
O=C(NNc1nc(-c2ccccc2)cs1)c1ccc(F)cc1	36*	4	-1	0	-2	46*	11*
S=c1[nH]nc(-c2cc(-c3ccccc3)n[nH]2)n1/N=C/c1cccc2ccccc12	9	·	·	·	·	·	·
S=c1nc[nH]c2c1[nH]c1ccc(Cl)cc12	20*	-4	-53	-3	1	14	3
